AmpC no deterg = inhibitors of E. coli AmpC beta-lactamase without detergent; AmpC nitrocefin hydrolysis, absorbance 480 nm, 0.0001% Triton; Potency, µM (titrated, usually from 57.1 µM), inactives show top-dose activity change, negative = inhibition, usual class: inhibitors; 330,000 compounds, 0.52% hits; AID 485341;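 also: plate controls were no compound for no effect and no enzyme for full effect; nearly all actives have a fitted effect of over 20% in size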
Target sequence (P00811 whole entry, looked up): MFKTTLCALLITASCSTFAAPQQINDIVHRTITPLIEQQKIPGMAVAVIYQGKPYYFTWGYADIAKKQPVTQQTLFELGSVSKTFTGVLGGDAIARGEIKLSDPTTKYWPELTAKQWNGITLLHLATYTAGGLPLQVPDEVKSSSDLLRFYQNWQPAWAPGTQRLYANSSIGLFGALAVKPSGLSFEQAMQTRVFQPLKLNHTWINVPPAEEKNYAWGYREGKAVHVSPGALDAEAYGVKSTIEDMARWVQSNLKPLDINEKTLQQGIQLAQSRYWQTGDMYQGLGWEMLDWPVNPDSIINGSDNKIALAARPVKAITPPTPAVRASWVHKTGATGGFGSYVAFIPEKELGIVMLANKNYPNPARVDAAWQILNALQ
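20 mM phosphate pH 7.0 + 0.01% (detergent screen) or 0.0001% Triton X-100; 5.3 nM AmpC reagent; cpd preinc 15 min RT; nitrocefin (800 uM stock) to start; A480 q20 s × 4 min; Activity was normalised to no-enzyme and no-compound control wells.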
Sm TGR block = inhibitors of Schistosoma mansoni thioredoxin glutathione reductase; Q962Y6; purified TGR, DTNB reduction, TNB absorbance 405 nm; Potency, µM (doses to about 114 µM), for the others: at the highest dose activity change, negative = inhibition, hits mostly inhibitors; 360,000 compounds, 3% hits; AID 485364; also: % is scaled to controls: 0 for no effect and ±100 for the full control effect; nearly all actives have a fitted effect of over 60% in size
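TGR 20 nM + NADPH 100 uM (dispensed conc.), cpd preinc 15 min RT; start with NADPH (500 uM addition) then DTNB (15 mM addition). Kinetic TNB absorbance, 405 nm filter. Four-parameter Hill fit across titration.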
AmpC inh detg = inhibitors of E. coli AmpC beta-lactamase with detergent | AmpC hydrolysis of nitrocefin, absorbance 480 nm, 0.01% Triton | Potency, µM (doses to about 114 µM), without a hit: at the top dose activity change, negative = inhibition, usual class: inhibitors | P00811 | 370,000 compounds, 0.041% hits;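 also: 0% = no-compound wells and -100% = no-enzyme wells; nearly all actives have a fitted effect of over 25% in size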
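AmpC (5.3 nM in the dispensed reagent) in 20 mM phosphate pH 7.0 with 0.01% (detergent screen) or 0.0001% Triton X-100 was preincubated with compounds for 15 min at room temperature. Nitrocefin was then added from an 800 uM solution, and hydrolysis was followed at 480 nm.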
Pf growth 48h = inhibits P. falciparum growth in the first generation, 48 h; P. falciparum luciferase growth in erythrocytes, 48 h; Potency, µM (titrated, usually from 28.7 µM), without a hit: at the highest dose activity change, negative = inhibition, hits mostly inhibitors; 310,000 compounds, 5.9% hits; AID 504832; also: % is scaled to controls: 0 for no effect and ±100 for the full control effect
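Parasite viability was followed by luminescence of a genomically integrated firefly luciferase. Cultures held 0.1% parasitemia at 2% hematocrit (final), incubated under 5% CO2 at 37 C.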
SARS PLP yeast = blocks SARS-CoV papain-like protease in a yeast assay. S. cerevisiae expressing SARS-CoV PLpro, growth rescue. Potency, µM (series often up to 32.9 µM), for the others: at the top dose activity, positive = growth rescue, actives largely listed as activators. 330,000 compounds, 0.19% hits. AID 485353; calls by dose curve; also: 0% is about no effect; nearly all actives have a fitted effect of over 55% in size
Pf growth 96h = P. falciparum growth inhibition at 96 hours | P. falciparum luciferase reporter growth, 96 h | Potency, µM (titrated, usually from 28.7 µM), without a hit: at the top dose activity change, negative = inhibition, most hits filed as inhibitors | 320,000 compounds, 6.9% hits; also: % is scaled to controls: 0 for no effect and ±100 for the full control effect
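Luminescence readout: decreased luciferase signal marks inhibited growth of reporter-expressing P. falciparum in infected red cells (2% hematocrit, 0.05% parasitemia final), exposed to compound two generations (96 h, 37 C, 5% CO2).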
* hit, by the source's call; u = inconclusive; x = no result given; [ ] = dose if it differs, or a comment. Sampled rows, rich in hits. Any-hit rate of the full collection: about 12%. Unless noted, calls follow the shape of the dose curve; as a rule, active = well fitted curve in the direction sought with a large enough effect; inconclusive = small, poorly fitted or top-dose-only effect, or another doubt; inactive = no such curve, though single readings can be large; an effect the other way counts as inactive or inconclusive. Potency is read from the fitted curve at half-maximal effect.

SMILES	AmpC no deterg	Sm TGR block	AmpC inh detg	Pf growth 48h	SARS PLP yeast	Pf growth 96h
CN(CCOc1ccccc1)CC(=O)Nc1ccc(Cl)cc1[N+](=O)[O-]	4.4%	-4.1%	-7.8%	4.0%	-15.4%	19.0%
CCC1CCCCN1CCCNC(=O)c1ccc2c(c1)N(Cc1ccccc1F)C(=O)c1ccccc1S2(=O)=O (stereo not given)	x	10.3%	15.4%	x	x	x
Cc1cccc(-c2nc(CCNC(=O)c3ccccc3Br)cs2)c1	x	4.9%	10.3%	x	x	x
COc1ccc(-c2cn(-c3ccc(C)cc3C)c(=S)[nH]2)cc1OC	-1.4%	-23.8%	-7.1%	x	3.8%	38.3%
CC(/C=N/NC(=O)NC1CCCCC1)=C\c1ccccc1	-15.3%	-1.4%	5.2%	10.4µM*	-2.2%	-5.0%
COc1ccc2nc(Nc3ccc4c(c3)OCO4)sc2c1	-41.7%	7.8%	6.1%	159.3%	-11.3%	0.9%
CCOc1cc(Br)c(CC(=O)O)cc1OCC	-21.5%	13.0%	-2.0%	130.7%	-0.7%	-7.1%
Cc1cc(NC(=O)CCC(=O)N(c2ccccc2)C(C(=O)NC2CCCC2)c2ccccc2C)no1 (stereo not given)	5.2%	-2.9%	-0.7%	13.1µM*	0.0%	u
CC1=C(C(=O)OCc2ccccc2)C(c2cccc([N+](=O)[O-])c2)NC(=O)N1CCCCCC(=O)O (stereo not given)	-14.2%	-7.4%	-15.0%	u	11.0%	10.4µM*
Cc1ccc(C)c(Nc2ncnc(N)c2[N+](=O)[O-])c1	20.4%	7.3%	-2.8%	2.5%	12.0%	2.08µM*
CCCCC(c1nnnn1CS(=O)(=O)c1ccc(C)cc1)N1CCN(C)CC1 (stereo not given)	106.7%	10µM*	-2.7%	u	-0.8%	-4.0%
O=C(CCOc1ccccc1)N(Cc1cccnc1)c1nc2c(F)cccc2s1	x	2.24µM*	-2.4%	x	x	x
O=C(NCCCN1CCN(c2ccc(F)cc2)CC1)Nc1ccc(Cl)cc1	x	-2.1%	-2.5%	x	x	x
CC(=O)C1=C(C)N(Cc2ccccc2)C(=O)N[C@H]1c1ccco1	-23.9%	17.8µM*	4.1%	45.6%	0.3%	22.6%
O=[N+]([O-])c1ccc(N2CCN(S(=O)(=O)c3ccccc3)CC2)cc1NCCN1CCOCC1	162.3%	3.7%	2.9%	13.1µM*	-0.4%	9.28µM*
Cc1nn(-c2ccccc2)c(N)c1C1(O)C(=O)Nc2ccc([N+](=O)[O-])cc21 (stereo not given)	-5.5%	0.5%	7.9%	3.5%	0.2%	-13.6%
CN(C)S(=O)(=O)c1cc(NC(=O)CNCc2ccccc2)ccc1Cl	0.0%	1.0%	-1.8%	-11.2%	-0.5%	u
Cc1ccccc1NC(=O)c1cccc(N2C(=O)C3C4CCC(C4)C3C2=O)c1 (stereo not given)	-15.5%	0.5%	1.7%	-12.8%	1.5%	x
Cc1cccc(N2CCN(C(=O)c3ccc(CS(=O)(=O)c4ccccc4C)o3)CC2C)c1 (stereo not given)	97.2%	-29.7%	2.3%	13.1µM*	-11.5%	169.9%
COc1ccc(N=C2C(=O)N3c4c(cccc42)C(C)=CC3(C)C)cc1	-28.1%	-6.6%	-1.9%	u	-21.8%	11.7µM*
O=C1C2CCCN2c2ccc(S(=O)(=O)N3CCOCC3)cc2N1Cc1ccccc1F (stereo not given)	30.9%	-9.8%	-14.9%	u	4.7%	11.7µM*
CCc1ccccc1NC(=O)c1sc2nc3n(c(=O)c2c1C)CCC3	x	7.7%	15.9%	x	x	x
Cc1nn(CC2CC2)c(=O)n1-c1ccccc1	-11.1%	3.6%	4.0%	60.6%	0.2%	93.7%
